# Measured values published in ChEMBL document CHEMBL3988442, “University of Dundee, Small-Polar-MMV Screening Library” (2021).
# Among all 48,000 compounds or so, about 13,000 (27%) showed an effect of 50% or more. Some of the results follow.
# Tested on: Wolbachia pipientis
# Assay: Anti-Wolbachia Cell-Based Screen
# Assay type: functional
# Set-up: scale not given: in the data most compounds retested in dose-response had high values
# Conditions: 5 µM
row,SMILES,Percent Effect [%]
1,Cc1cccc(CN2C(=O)CCC23CCN(Cc2nccn2C)CC3)n1,88.13
2,O=C(CCN1CCOC(C(F)(F)F)C1)NCc1ccc(Cl)cc1 (stereo not given),-10.12
3,Cn1cc(CN2CCC3(CCCN(C(=O)c4cnccn4)C3)C2)cn1 (stereo not given),7.413
4,CCC(Cn1ccnc1)n1cnc2c(C)csc2c1=O (stereo not given),163.7
5,COc1cc2c(nn1)CCN(Cc1noc(-c3ccccc3)n1)C2,-2.709
6,N#CCCN(Cc1ccco1)C(=O)CN1CCCC1c1cccs1 (stereo not given),-7.66
7,CCN(CC)c1ncccc1CNC(=O)c1cnn(CC)c1,-6.3
8,CCOCCOC(C)C(=O)Nc1ccc2c(ccn2CC)c1 (stereo not given),-1.618
9,Cc1nn(C)c(C)c1S(=O)(=O)N(C)Cc1nn(C)c(Cl)c1Cl,-26.42
10,OC1(CNCc2noc(Cc3ccccc3)n2)CCCNC1 (stereo not given),0.3473
11,O=C(C1CCOCC1)N1CCN2C(=O)N(Cc3ccc(F)cc3)C[C@H]2C1,-6.376
12,Cc1cc(C(=O)N2CCC(Nc3cccnn3)CC2)no1,29.64
13,COCC1CN(Cc2ccncc2)Cc2nnn(CC3CC3)c21.O=C(O)C(F)(F)F.O=C(O)C(F)(F)F (stereo not given),-5.053
14,COc1ccc(NC(=O)N(C)Cc2ccco2)cn1,3.036
15,CNC(=O)C(C)(C)N1CCC[C@H]1C(=O)NC1CC1,8.345
16,CCN1CCN(c2ccc(CNC(=O)c3c(C)noc3C)cn2)CC1,9.474
17,Cc1cc(-c2cnc(NC3CC3)nc2-c2ccoc2)on1,98.24
18,CN(C)C(=O)C1CCN(Cn2ccc(-c3ccc(F)cc3)n2)CC1,-0.7457
19,Cc1cc(C(=O)NCC(C)C)c2c(C3CCCN3)noc2n1 (stereo not given),114.1
20,CCCc1nnc(NCCc2noc(C3CC3)n2)o1,133.3
21,COCc1cc(CNC(=O)c2c(C)cc(C)[nH]c2=O)n[nH]1,-6.309
22,Cc1nnc(SCCCNC(=O)Nc2ccc3c(c2)OCO3)s1,7.014
23,NC(=O)NCC(=O)N1C[C@H]2CC[C@@H]1CN(C1Cc3ccccc3C1)C2,-1.297
24,COCC1COCCC12CCN(CCc1ccccc1)CC2.O=C(O)C(F)(F)F (stereo not given),7.834
25,CC(C)c1noc(CCC(=O)Nc2cc(F)ccc2F)n1,6.757
26,CCCc1cc(C(=O)N2CC(c3ccncc3)C2)ccn1,-34.73
27,CN(C)C[C@H]1C[C@@H](CO)CN(C(=O)c2cc(=O)[nH]c3cc(F)ccc23)C1,-10.33
28,COCc1ccc(C(=O)N2CCC(c3nccn3CC3CC3)CC2)o1,-37.93
29,CN1CCn2c(-c3cccc(F)c3)cnc2C12CCN(CC1CC1)CC2.O=C(O)C(F)(F)F.O=C(O)C(F)(F)F.O=C(O)C(F)(F)F,-9.47
30,CN(c1ccncn1)C1CC2(CCN(C(=O)c3cccs3)C2)C1 (stereo not given),5.118
